Compound activity: PubChem, National Center for Advancing Translational Sciences (NCATS)
Hits are enriched below; roughly 19% of the tested compounds scored in any of these assays.
KB-V1 MDR tox – KB-V1 MDR subline cytotoxicity; KB-V1 MDR cells viability, CellTiter-Glo, 72 h; Potency, µM (series often up to 46.1 µM), actives largely listed as cytotoxic; 400,000 compounds, 3.4% hits; AID 1347076; note: nearly all actives have a fitted effect of over 60% in size
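Readout: CellTiter-Glo luminescence, 10 min after addition. Cells: KB-V1 MDR subline, 72 h at 37 degrees C with compound. Analysis: corrected, normalized data fitted to concentration-effect curves.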
DT40 TDP1 CPT – DT40-hTDP1 cell growth loss with CPT; 420,000 compounds, 12% hits; Potency, µM (titrated, usually from 46.2 µM), inactives show at the highest dose activity change, negative = growth inhibition, most hits filed as inhibitors; chicken DT40 Tdp1-/-;hTDP1 cells + 20 nM CPT, ATP luminescence, 48 h; note: nearly all actives have a fitted effect of over 55% in size
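Chicken DT40 Tdp1-/- cells complemented with human TDP1, 400 cells/well, exposed to compounds plus 20 nM camptothecin for at least 48 h at 37 C; viability read as ATP content by CellTiter-Glo luminescence.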
HT1080 IDH1KD tx – toxicity to HT-1080 IDH1 knockdown cells (counter line) | HT-1080 IDH1 knockdown viability, ATP luminescence, 48 h | 360,000 compounds, 2% hits | Potency, µM (doses to about 46.1 µM), without a hit: at the highest dose activity, negative = toxicity, actives largely listed as cytotoxic | AID 686971;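 note: 0% = DMSO wells and -100% = cell-free medium wells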
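Knockdown cells (IDH1KD HT-1080) received compounds 2 h after plating at 750 cells/well and were kept 48 h at 37 °C in 5% FBS RPMI. A CellTiter-Glo luminescence read gave % activity for curve fitting.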
HT1080-NT tox – kills 2HG-producing HT-1080-NT fibrosarcoma cells. HT-1080-NT fibrosarcoma viability, CellTiter-Glo ATP luminescence, 48 h. Potency, µM (top dose mostly 46.1 µM), for inactives: at the highest dose activity, negative = less viability, hits mostly cytotoxic. 360,000 compounds, 1.6% hits. AID 686970;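 note: NT is the 2HG producing partner of a matched IDH1 knockdown line; 0% = DMSO-treated cells and -100% = media-only wells without cells; nearly all actives have a fitted effect of over 55% in size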
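HT-1080-NT fibrosarcoma cells (2HG-overproducing), 750 cells/well in RPMI with 5% FBS, dosed after 2 h and incubated 48 h at 37C. CellTiter-Glo luminescence normalized to DMSO and no-cell wells; concentration-response curves fitted and classed.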
KB-3-1 tox – kills parental KB-3-1 adenocarcinoma cells. KB-3-1 viability, CellTiter-Glo ATP luminescence, 72 h. Potency, µM (highest dose often 46.1 µM), actives largely listed as cytotoxic. 400,000 compounds, 1.4% hits. AID 1347075; note: nearly all actives have a fitted effect of over 60% in size
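Using CellTiter-Glo luminescence, growth of non-resistant KB-3-1 adenocarcinoma cells is assessed 72 h after pin-tool compound addition at 37 °C. Normalized responses across the concentration series yield fitted curves.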
TDP1 cell noCPT – qHTS for Inhibitors of human tyrosyl-DNA phosphodiesterase 1 (TDP1): qHTS in cells in absence of CPT; Potency, µM (titrated, usually from 46.2 µM), for inactives: top-dose activity change, negative = growth inhibition, actives largely listed as inhibitors; 420,000 compounds, 15% hits; DT40 Tdp1-/- hTDP1 cells, no CPT, ATP luminescence, 48 h; note: nearly all actives have a fitted effect of over 55% in size
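Chicken DT40 Tdp1-/- cells stably complemented with human TDP1 were seeded at 400 cells/well with DMSO in place of 20 nM camptothecin. After compound pinning, cells grew at least 48 hr at 37 °C; viability read by CellTiter-Glo luminescence.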
* hit, by the source's call; i = inactive; u = inconclusive; x = no result shown; [ ] = dose if it differs, or a comment. Calls come from the whole dose curve; as a rule, active = well fitted curve in the direction sought with a large enough effect; inconclusive = small, poorly fitted or top-dose-only effect, or another doubt; inactive = no such curve, though single readings can be large; an effect the other way counts as inactive or inconclusive. Unless noted, % is set by controls: 0 for no effect and ±100 for the full control effect; potency is the fitted concentration of half-maximal effect.

SMILES	KB-V1 MDR tox	DT40 TDP1 CPT	HT1080 IDH1KD tx	HT1080-NT tox	KB-3-1 tox	TDP1 cell noCPT
O=C(Nc1ccc(S(=O)(=O)NC2=NCCCCC2)cc1)c1ccc(C(F)(F)F)cc1	21µM*	u	-11%	-2%	21µM*	u
C=CCOC(=O)C1=C(C)OC(N)=C(C#N)C1c1ccoc1 (stereo unspecified)	i	4%	3%	4%[9.24 µM]	i	-1%
Cc1nn2c(C)c(C(=O)NC(C)c3ccccc3)cnc2c1-c1ccc(F)cc1 (stereo unspecified)	i	-6%	x	x	u	u
CCOC(=O)[C@H]1[C@H]2COc3ccc(OC)cc3[C@@H]2N2C(=O)c3ccc(Cl)cc3NC(=O)[C@@]12C	i	u	4%	-14%	i	u
C[C@@H]1CCCCO[C@H](CN(C)S(=O)(=O)c2cccs2)[C@H](C)CN([C@@H](C)CO)C(=O)c2cc(NC(=O)NC3CCCCC3)ccc2O1	i	18µM*	-7%	-9%	i	12µM*
CC(C)(C)OC(=O)N1CCC(C(=O)Nc2ccc(C(=O)NC3CC3)cc2)CC1	i	2%	4%	0%	i	1%
C=CCn1nc([N+](=O)[O-])nc1Sc1cccc2cccnc12	8.2µM*	5.2µM*	u	u	u	4.1µM*
c1ccc(CN2CCN(C3CCCSc4ccccc43)CC2)cc1 (stereo unspecified)	i	u	-4%	-17%	i	23µM*
Cc1cccc(OCCCc2c(C)n[nH]c2C)c1	18µM*	-29%	-29%	1%	u	-16%
COc1cccc(CNC(=O)c2ccc3c(c2)nnn3C2CCCC2)c1	i	u	x	x	i	-26%
Clc1ccc(CSc2nnc(-c3c[nH]c4ccccc34)o2)cc1	u	u	u	u	i	u
CCCCCCNC(=O)c1cn(CC)c2cc(N3CCN(C)CC3)c(F)cc2c1=O	i	21µM*	u	16µM*	i	26µM*
Cc1ccc(C)c(N2CCN(CCN3CCCCC3)CC2)c1	u	-28%	9%	8%	i	u
O=[N+]([O-])c1ccc(C(O)CN2CCN(C/C=C/c3ccccc3)CC2)cc1 (stereo unspecified)	i	u	-11%	-1%	i	29µM*
CCOc1ccc(CNC(=O)c2ccc(NC(=O)N3CCCCc4ccccc43)cc2)cc1OC	i	-21%	x	x	i	3%
COC(=O)N1CCC[C@@]2(CCN(c3ncccn3)C2)C1	x	-1%	x	x	x	-6%
COc1ccc(S(=O)(=O)n2nc(-c3cc(OC)c(OC)c(OC)c3)cc2N)cc1OC	i	-1%	-3%	-24%	i	u
CCN(CC)CCSc1c(C(C)C)cnc2c1c(=O)n(C)c(=O)n2C	x	4%	x	x	x	-2%
COc1ccc(CC2(CO)CCN(Cc3cccn3-c3ccccn3)CC2)cc1	i	-18%	-11%	0%	i	-26%
O=C1c2ccccc2/C(=C\C#Cc2ccccn2)N1c1ccccc1	i	u	-28%	u	i	u
COc1cccc(OC)c1OCCCc1c(C)n[nH]c1C	18µM*	-21%	1%	2%	i	-7%
CCOC(=O)c1c(C)oc2nc(C)nc(NCc3cccc(Cl)c3)c12	i	u	x	x	i	21µM*
CC(=O)c1ccc(NC(=O)Nc2ncn(Cc3cccc(C)c3)n2)cc1	16µM*	-21%	16%	-2%	i	u
CC(Sc1nnnn1C)C(=O)Nc1ccc2c(c1)OCCO2 (stereo unspecified)	i	-6%	29%	25%	i	-2%
CCOC(=O)C1CCN(C(c2cc3ccc(C)c(C)c3[nH]c2=O)c2nnnn2C2CCCCC2)CC1 (stereo unspecified)	16µM*	u	u	-6%	i	u
SMILES	KB-V1 MDR tox	DT40 TDP1 CPT	HT1080 IDH1KD tx	HT1080-NT tox	KB-3-1 tox	TDP1 cell noCPT
O=C(CN1CCN(C(c2ccccc2)c2ccccc2)CC1)N1CCOCC1	i	9%	12%	3%	i	-5%
Cc1onc(-c2ccccc2)c1-c1nnc(CN2CCN(S(=O)(=O)c3ccccc3F)CC2)o1	3.3µM*	21µM*	0%	-3%	u	u
Cn1nccc1C(=O)NC1CCCc2c1cnn2-c1ccc(C(C)(C)C)cc1 (stereo unspecified)	u	2.9µM*	1.3µM*	1.3µM*	u	2.9µM*
N#Cc1ccc(S(=O)(=O)N2CCCCC2c2cc(C(=O)Nc3cccc4c3CCCC4)no2)cc1 (stereo unspecified)	i	u	2%	3%	i	u
Cc1cc(N2CCN(C(=O)c3ccco3)CC2)n2nc(C)c(-c3ccccc3)c2n1	3.7µM*	23µM*	1%	-7%	u	23µM*
Cc1cc(C)c(/C=N/NC(N)=O)c(C)c1/C=N/NC(N)=O	u	4%	11%	5%	3.7µM*	-1%
O=C(CS(=O)(=O)c1ccccc1)Nc1ccc(Br)cn1	16µM*	u	-3%	-5%	i	-21%
CCOC(=O)c1c(C)oc2nc(C)nc(NCCCN3CCN(c4cccc(C)c4)C(C)C3)c12 (stereo unspecified)	i	u	x	x	i	u
COc1ccc(-c2cn3nc(N4CCC(C(=O)NCc5ccc(F)cc5)CC4)sc3n2)cc1	i	-33%	x	x	i	u
Cc1ccc(NC(=O)Cn2cccc2)cc1Cl	18µM*	-26%	-16%	-7%	i	-20%
Cc1ccccc1C(=O)Oc1c(Sc2ccccc2)c(C)nn1C(C)(C)C	u	u	x	x	i	15µM*
OCc1ccccc1O[C@H]1OC(CO)C(O)C(O)C1O (stereo partly specified)	x	-11%	x	x	x	-6%
Cc1ccc(C(=O)NCC(c2cccs2)S(=O)(=O)c2cccs2)cc1 (stereo unspecified)	u	21µM*	x	x	21µM*	9.2µM*
CC(C)COC(=O)N1CCCCC1c1cc(C(=O)NCc2ccccc2)no1 (stereo unspecified)	i	18µM*	1%	6%	i	u
